High-throughput results from PubChem BioAssay.
Wnt bcat act – Wnt/beta-catenin pathway activators, primary screen, cell-based, plate reader, single point. Wnt/beta-catenin reporter cell assay, activator. activation, % at 9.35 µM. 300,000 compounds, 1.2% hits. AID 743398, 2014; in the data active = activation above about 30%, passing the limit was not always enough; inconclusive = no clear call, values can overlap the other calls;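 note: 0% = neutral control wells and 100% = positive control wells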
HSF-1 act – HSF-1 activators, primary screen, NIH3T3-HGL cells, MG132 stress, luminescence, single point; activation, % at 9 µM; 300,000 compounds, 1.7% hits; NIH3T3-HGL HSF-1 luciferase reporter, 8 h; 100% = twice DMSO control signal;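 active = mean replicate activation of at least 50% with a set share of replicates each reaching 50%; inconclusive = only one of those two conditions met; inactive = mean below 50% and too few replicates reaching it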;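 note: 0% = median of the neutral control wells and 100% = twice that signal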
HSF1 inh – HSF1 inhibitors in luciferase reporter cells, primary screen, cell-based, NIH3T3, luminescence. NIH3T3-HGL HSE-luciferase, MG132-induced, luminescence 8 h; stronger effect = lower value. activity change, negative = inhibition, % at 7.5 µM (by protocol). 300,000 compounds, 0.77% hits;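 active = more than half of replicate wells show activity change below -50%, luminescence cut by over half; inconclusive = some wells, but at most half, below -50%; inactive = no replicate well below -50%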;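 note: luciferase reports HSF-1 transcriptional activity via heat shock element; 0% = median of DMSO wells and -100% = zero luminescence signal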
esBAF inh – Bmi1 luciferase reporter increase in mESCs, primary screen, esBAF inhibitor project, mouse ES cells, Bmi1 luciferase knock-in, single point. 24 h; 100% = twice the neutral-well signal. reporter increase, % at 12.5 µM. 350,000 compounds, 2% hits. AID 602393, 2012; in the data active = activation above about 40%; inconclusive = no clear call, values can overlap the other calls;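 note: 0% = median of the plate's neutral control wells and 100% = double that signal; a rise in the Bmi1 reporter signal indicates esBAF inhibition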
MITF TRPM1 HTS – activators of MITF-driven TRPM1 promoter reporter, primary screen, cell-based, SK-MEL-5, luciferase, single point; SK-MEL-5 TRPM1-promoter luciferase, 24 h; % of positive control, neutral wells = 0; 300,000 compounds, 0.75% hits; activation, % at 12.5 µM;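 active = mean activation of at least 80% with every replicate also reaching 80%; inconclusive = mean reaches 80% but some replicate falls short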;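 note: 0% = neutral control wells and 100% = parthenolide positive control wells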
An asterisk follows results filed as active; ! = a repeat was not active. In the library only some 3.8% were active in any assay of this set; here they are far more common.

CC(C)NC(=O)N(C)C[C@H]1OCCCC[C@H](C)Oc2ccc(NC(=O)Nc3ccc(F)cc3)cc2C(=O)N([C@@H](C)CO)C[C@H]1C was read as esBAF inh -7.
For COc1c(OC(C)=O)ccc(/C=C/c2ccc3cccc(OC)c3n2)c1[N+](=O)[O-] the results were Wnt bcat act 32*, HSF-1 act 20, HSF1 inh 0 and MITF TRPM1 HTS 17.
`O=C1CC(N(Cc2ccc3c(c2)OCO3)C(=O)Nc2ccc(F)cc2)C(=O)N1c1ccccc1` (configuration not stated) gave HSF-1 act 57*, HSF1 inh 10, esBAF inh 2 and MITF TRPM1 HTS 10.
For O=c1[nH]c2ccccc2nc1Cc1ccc(Cl)cc1 the results were Wnt bcat act -7, HSF-1 act -2, HSF1 inh -2, esBAF inh 0 and MITF TRPM1 HTS 3.
`COc1ccccc1Nc1nc(C)cs1` gave Wnt bcat act 0, HSF-1 act -2, HSF1 inh 1, esBAF inh 16 and MITF TRPM1 HTS 89*!.
`Cc1ccc(OCC(=O)Nc2ccc3c(c2)OCO3)c(C)c1` gave Wnt bcat act 13, HSF-1 act 1, HSF1 inh 9 and MITF TRPM1 HTS 89*.
For CCC(=O)OCCNc1cc(Sc2nccn2C)c2nonc2c1[N+](=O)[O-] the results were Wnt bcat act -18, HSF-1 act 437*, HSF1 inh 400 and MITF TRPM1 HTS -89.
`Cc1oc(-c2ccoc2)nc1CN(CC1CCC(=O)N1)C(C)C` (configuration not stated) gave Wnt bcat act -1, HSF-1 act 72*, HSF1 inh 19, esBAF inh -2 and MITF TRPM1 HTS 7.
For COc1ccc(Nc2nc(Nc3ccc(OC)cc3)nc(-n3[nH]c(=O)c(C)c3C)n2)cc1 the results were HSF-1 act -64, HSF1 inh -63* and esBAF inh 17.
CN1C(=O)C2C=CC1C1C(=O)N(c3ccccc3)C(=O)C21 (configuration not stated) was read as HSF-1 act -8, HSF1 inh -2, esBAF inh 57* and MITF TRPM1 HTS 89*.
Cc1nc(Cl)sc1C(=O)Nc1ccccc1Cl was read as Wnt bcat act 2, HSF-1 act 14, HSF1 inh 0 and esBAF inh -3.
COCCNC(=O)[C@@H]1[C@@H](CO)[C@@H]2Cn3c(ccc(-c4ccc(F)cc4)c3=O)[C@H]1N2C was read as esBAF inh 0.
`COc1cc2ccccc2cc1C(=O)Nc1cc(C)ccn1` gave Wnt bcat act 26, HSF-1 act 31, HSF1 inh 18, esBAF inh 55* and MITF TRPM1 HTS 31.
Screening COc1cc(Cl)ccc1OCc1cc(C(=O)N2C[C@@H]3CCC[C@H]2C3)no1 returned Wnt bcat act 38*, HSF-1 act 56*, HSF1 inh 32, esBAF inh 92* and MITF TRPM1 HTS 58.
For COc1ccc(S(=O)(=O)N(C)C[C@@H]2Oc3ccc(NS(C)(=O)=O)cc3C(=O)N([C@H](C)CO)C[C@@H]2C)cc1 the results were esBAF inh -3.
`CNc1nc2c(-c3ccc(Cl)cc3)nnn2c2ccccc12` gave Wnt bcat act -6, HSF-1 act -3, HSF1 inh 8, esBAF inh 7 and MITF TRPM1 HTS -14.
`Cc1cccc(C)c1NC(=O)C1C(c2ccc3c(c2)OCO3)=Nc2ccccc2N1C(=O)c1ccccc1` (configuration not stated) gave Wnt bcat act -3.
CCOc1ccc(N2CC(C(=O)N3CCc4ccccc43)CC2=O)cc1 (configuration not stated) was read as Wnt bcat act 1, HSF-1 act 52*, HSF1 inh 7 and esBAF inh 2.
For CO[C@@H]1CN(C)C(=O)c2ccc(NS(C)(=O)=O)cc2OC[C@H](C)N(Cc2cncnc2)C[C@H]1C the results were esBAF inh -9.
For CC(Cc1ccco1)NC(=O)c1ccc(C(F)(F)F)cc1 (configuration not stated) the results were Wnt bcat act 18, HSF-1 act 66*, HSF1 inh 33, esBAF inh 16 and MITF TRPM1 HTS 128*.
`CCOC(=O)c1sc(-c2ccccc2)cc1N` gave Wnt bcat act 54*, HSF-1 act -41, HSF1 inh -30 and esBAF inh 67*.
CCCNC(=O)N1C[C@H](C)[C@H](OC)CN(C)C(=O)c2ccc(NC(=O)CCC)cc2OC[C@H]1C was read as esBAF inh -6.
`COc1cccc(-c2ncc3ccccc3c2COC(=O)N2CCOCC2)c1` gave Wnt bcat act 3, esBAF inh 53* and MITF TRPM1 HTS 41.
`COc1ccc(C(=O)Cn2nnc(-c3cccs3)n2)cc1` gave Wnt bcat act 51*, HSF-1 act 27, HSF1 inh 10 and esBAF inh 8.
Screening CN1CCN(C(=O)C[C@H]2CC[C@H](NS(=O)(=O)c3cccc(F)c3)[C@H](CO)O2)CC1 returned esBAF inh -11.
N=c1oc2ccccc2cc1C(=O)Nc1cccc(F)c1 was read as Wnt bcat act 15, HSF-1 act 46, HSF1 inh 6, esBAF inh -2 and MITF TRPM1 HTS 6.
For Cc1oc2c(c1C(=O)NCc1cccnc1)C(=O)c1ccccc1C2=O the results were HSF-1 act -94 and HSF1 inh -95*.
CCCCCn1cnc2c(sc3nc4c(cc32)CSC(C)(C)C4)c1=O was read as HSF-1 act -32, HSF1 inh -14, esBAF inh 39 and MITF TRPM1 HTS 94*.
Screening CCOc1c(OC(C)=O)ccc(/C=C/c2ccc3cccc(OC(C)=O)c3n2)c1[N+](=O)[O-] returned Wnt bcat act 19, HSF-1 act 42, HSF1 inh 16, esBAF inh 66* and MITF TRPM1 HTS 57.
`C[C@@H]1CN([C@H](C)CO)C(=O)c2ccccc2-c2ccccc2CO[C@H]1CN(C)C(=O)Nc1ccccc1` gave esBAF inh 8.
For Cn1c(CCN2CCN(c3ccccc3)CC2)nc2cc(NC(=O)c3ccco3)ccc21 the results were HSF-1 act 128*, HSF1 inh 103, esBAF inh 6 and MITF TRPM1 HTS 15.
For CCOC(=O)c1c(C)[nH]c(C(=O)COC(=O)c2[nH]c(C)c(C(C)=O)c2C)c1C the results were HSF-1 act -9, HSF1 inh -1, esBAF inh 2 and MITF TRPM1 HTS -8.
Screening COc1cccc(NC(=O)Nc2ccc(Br)cn2)c1 returned Wnt bcat act -4, HSF-1 act -39, HSF1 inh -24, esBAF inh 47* and MITF TRPM1 HTS 106*.
COc1ccc(-c2cc(-c3ccccc3)n[nH]2)c(O)c1 was read as Wnt bcat act 14, HSF-1 act 45, HSF1 inh 28, esBAF inh 83* and MITF TRPM1 HTS 58.
For COc1ccc(CCC(=O)Nc2ccc(OC)c(S(=O)(=O)N3CCCCC3)c2)cc1OC the results were Wnt bcat act -4, esBAF inh 4 and MITF TRPM1 HTS -1.
